The panel holds about 83,000 compounds, 20% with a hit somewhere; the sample as a whole holds those more often.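 Growth was measured after 48 h exposure to one concentration of compound in 96-well plates. Values under 10 count as active.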 Values without a mark were called inactive. Calls of active or inactive are those of the source. Where a SMILES comes first, the peptide text is derived from it. Bridges are numbered along the chain shown (N, C = ends). [ ]: non-standard residue; d: D form. The star is where a group is joined. ξ: configuration not given here. ξNMePhe(4-NMe2) = CNC(Cc1ccc(N(C)C)cc1)C(=O)O; Picolinoyl(3-OH) = O=C(c1ncccc1O)*; ξPip(4-oxo) = O=C1CCNC(C(=O)O)C1; Phg = N[CH](C(=O)O)c1ccccc1; Abu = CC[CH](N)C(=O)O
What follows are compounds tested on SF-539 CNS (assay: NCI-60 one-dose screen, 48 h (100 = growth as untreated, 0 = no growth, -100 = all killed)). Details: 10 µM.

| SMILES | growth |
| --- | --- |
| C=CCNc1ccccc1 | 104% |
| CCOC(=O)C(CCC(C)C)C(=O)OCC | 107% |
| COc1cccc(Sc2ccc([N+](=O)[O-])c3no[n+]([O-])c23)c1 | 95.4% |
| CC1CC(O)CC(C)(C)C1 (stereo not drawn) | 95.2% |
| Oc1ccccc1O | 84.1% |
| Clc1ccc(-c2n[nH]c3c2Cc2ccccc2-3)cc1Cl | 95.6% |
| CC1OC(Oc2c(-c3ccc(O)c(O)c3)oc3cc(O)cc(O)c3c2=O)C(O)C(O)C1O (stereo not drawn) | 110% |
| O=c1[nH]nc(SC2CCCCC2)c(=O)[nH]1 | 99% |
| CC(C)C1CCCCC1O (stereo not drawn) | 101% |
| CCC(C#N)(CC)c1ccccc1 | 113% |
| CC(=O)c1ccc(C(C)(C)C)cc1 | 94.3% |
| CC(C)OC(=O)c1cc(NC(=S)OC(C)C)ccc1Cl | 89.6% |
| Cc1cc2ccccc2c(O)c1C#N | 110% |
| OCCN1CCOCC1 | 111% |
| CC(=O)Oc1ccc(Br)cc1C(=O)O | 93.2% |
| C#CCSc1nnnn1-c1ccc(Br)c(C)c1 | 89% |
| c1ccc2c(c1)Sc1ccccc1S2 | 106% |

The compounds below were run on UACC-257 melanoma in the same assay as above. Details: 10 µM.

| SMILES | growth |
| --- | --- |
| N#CC1(Nc2ccc3c4c(cccc24)CC3)CCCCC1 | 92.9% |
| CCCC1(c2ccccc2)NC(=O)NC1=O (stereo not drawn) | 108% |
| O=C(NN=C1CCCCC1)C(=O)NN=C1CCCCC1 | 108% |
| CC1CCCC(CC(N)=O)CC1 (stereo not drawn) | 104% |
| CC(=O)OC(OC(C)=O)C1CCCO1 (stereo not drawn) | 98% |
| CCOc1ccc(/C=N/N=C(N)N)cc1OCC | 89.7% |
| COc1ccc2c(NCCCCCCCCNc3c4ccccc4nc4cc(OC)ccc34)c3ccccc3nc2c1 | -88.8% (active) |
| Nc1ncnc2[nH]ncc12 | 16.3% |
| Cc1ccc(C(=O)c2ccccc2)c(C)c1 | 112% |
| O=C(c1ccc(Cl)cc1)c1ccccc1Cl | 93.6% |
| COc1cc2c(cc1O)CC[C@@H]1C2CC[C@@]2(C)C1CC[C@@H]2O (stereo partly drawn) | 23.3% |
| CC(=O)OCC1=CC2OC(=O)C3=COC(OC4OC(CO)C(O)C(O)C4O)C1C32 (stereo not drawn) | 102% |
| CC1(C)N=C(N)N=C(N)N1c1cccc(Br)c1 | 56% |
| C/C(=C\c1ccc([N+](=O)[O-])cc1)C(=O)O | 98.8% |
| Oc1ccccc1-c1nnco1 | 97.3% |
| CO[C@H]1C[C@@H]2CC[C@@H](C)[C@@](O)(O2)C(=O)C(=O)N2CCCC[C@H]2C(=O)O[C@H]([C@H](C)C[C@@H]2CC[C@@H](O)[C@H](OC)C2)CC(=O)[C@H](C)C=C(C)[C@@H](O)[C@@H](OC)C(=O)[C@H](C)C[C@H](C)/C=C/C=C/C=C1C | 37.3% |

| SMILES | growth |
| --- | --- |
| Cc1cccc(C(=O)N(C(C)C)C(C)C)c1 | 87.3% |
| CC1(C)/C(=C\CO)C2CCC1C2 (stereo not drawn) | 132% |
| CN(C)c1ccc(S(=O)(=O)O)cc1 | 107% |
| O=[N+]([O-])c1ccc(/C=C/C=C/c2ccccc2)c(Cl)c1 | 95.1% |
| N#CSc1cc(S(N)(=O)=O)ccc1N | 107% |
| CCC1NC(=O)C(NC(=O)c2ncccc2O)C(C)OC(=O)C(c2ccccc2)NC(=O)C2CC(=O)CCN2C(=O)C(Cc2ccc(N(C)C)cc2)N(C)C(=O)C2CCCN2C1=O (stereo not drawn) (tested in a mixture with another compound) ({Picolinoyl(3-OH)}-T[Abu]P[ξNMePhe(4-NMe2)][ξPip(4-oxo)][Phg]; ester 1-C; configuration not given here) | 70.6% |
| C=CCNc1ccccc1 | 102% |
| CCOC(=O)C(CCC(C)C)C(=O)OCC | 97.5% |
| COc1cccc(Sc2ccc([N+](=O)[O-])c3no[n+]([O-])c23)c1 | 96.7% |
| CC1CC(O)CC(C)(C)C1 (stereo not drawn) | 97.8% |
| Oc1ccccc1O | 87.7% |
| Clc1ccc(-c2n[nH]c3c2Cc2ccccc2-3)cc1Cl | -6.12% (active) |
| CC1OC(Oc2c(-c3ccc(O)c(O)c3)oc3cc(O)cc(O)c3c2=O)C(O)C(O)C1O (stereo not drawn) | 104% |
| O=c1[nH]nc(SC2CCCCC2)c(=O)[nH]1 | 91.2% |
| CC(C)C1CCCCC1O (stereo not drawn) | 101% |
